Data published in publication PMC7862700, “An all-to-all approach to the identification of sequence-specific readers for epigenetic DNA modifications on cytosine”.

What was measured:
Assay in all cases: DAPPL (digital affinity profiling via proximity ligation, sequencing); 10 mM Tris-HCl pH 7.5, 50 mM NaCl, 1 mM DTT, 4% glycerol, room temperature, 30 min; GST-TFs on glutathione beads, 16-mer random dsDNA library, 0.1% formaldehyde crosslink after washing; high values mean tight binding
Conditions in all cases: protein: recombinant; tags: N-terminal GST; dsDNA, one strand shown
ERF = target: T1, ERF (Homo sapiens, UniProt P50548 1-548)
T1 sequence: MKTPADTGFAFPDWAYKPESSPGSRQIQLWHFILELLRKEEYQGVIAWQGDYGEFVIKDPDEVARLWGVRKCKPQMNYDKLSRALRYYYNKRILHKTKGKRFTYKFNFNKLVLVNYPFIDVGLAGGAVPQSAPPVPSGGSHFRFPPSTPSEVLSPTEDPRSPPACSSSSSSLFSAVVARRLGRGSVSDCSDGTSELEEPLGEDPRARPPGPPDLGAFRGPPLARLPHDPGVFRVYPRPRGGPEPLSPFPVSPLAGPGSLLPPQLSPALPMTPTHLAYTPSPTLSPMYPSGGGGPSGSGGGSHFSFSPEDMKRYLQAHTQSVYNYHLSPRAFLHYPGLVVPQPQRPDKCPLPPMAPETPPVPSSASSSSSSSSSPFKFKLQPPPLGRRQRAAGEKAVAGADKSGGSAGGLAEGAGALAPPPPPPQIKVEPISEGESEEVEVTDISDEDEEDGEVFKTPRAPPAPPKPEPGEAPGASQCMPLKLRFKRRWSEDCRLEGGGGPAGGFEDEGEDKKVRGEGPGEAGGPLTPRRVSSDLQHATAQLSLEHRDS
Summary of the method: (§1)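 Pools of DNA-barcoded human transcription factors, expressed in yeast as GST fusions on glutathione beads and combined with a tag-only sample, were incubated with 200 nmole of a 16-mer random double-stranded DNA library. Incubation took 30 min at room temperature in Tris/NaCl/DTT/glycerol buffer and was followed by washing, 0.1% formaldehyde crosslinking, proximity ligation (BsaI/T4 ligase, 1 h, 37 °C), PCR amplification and sequencing on an Illumina NextSeq500. Binding signal is the ratio of a hexamer's read frequency for a factor to its frequency for the tag-only sample.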

ETV3L = target: T2, ETV3L (Homo sapiens, UniProt Q6ZN32 1-361)
T2 sequence: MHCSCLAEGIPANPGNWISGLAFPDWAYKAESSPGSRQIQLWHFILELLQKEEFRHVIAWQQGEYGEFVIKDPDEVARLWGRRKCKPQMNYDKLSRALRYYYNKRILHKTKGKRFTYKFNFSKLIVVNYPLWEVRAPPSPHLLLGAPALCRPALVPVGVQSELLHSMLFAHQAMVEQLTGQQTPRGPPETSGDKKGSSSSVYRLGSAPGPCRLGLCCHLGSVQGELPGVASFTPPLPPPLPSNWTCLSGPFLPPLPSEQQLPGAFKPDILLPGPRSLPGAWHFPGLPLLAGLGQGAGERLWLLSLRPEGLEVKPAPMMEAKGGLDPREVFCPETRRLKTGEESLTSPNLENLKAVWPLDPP
Summary of the method: as §1

ETS2 = target: T3, ETS2 (Homo sapiens, UniProt P15036 1-469)
T3 sequence: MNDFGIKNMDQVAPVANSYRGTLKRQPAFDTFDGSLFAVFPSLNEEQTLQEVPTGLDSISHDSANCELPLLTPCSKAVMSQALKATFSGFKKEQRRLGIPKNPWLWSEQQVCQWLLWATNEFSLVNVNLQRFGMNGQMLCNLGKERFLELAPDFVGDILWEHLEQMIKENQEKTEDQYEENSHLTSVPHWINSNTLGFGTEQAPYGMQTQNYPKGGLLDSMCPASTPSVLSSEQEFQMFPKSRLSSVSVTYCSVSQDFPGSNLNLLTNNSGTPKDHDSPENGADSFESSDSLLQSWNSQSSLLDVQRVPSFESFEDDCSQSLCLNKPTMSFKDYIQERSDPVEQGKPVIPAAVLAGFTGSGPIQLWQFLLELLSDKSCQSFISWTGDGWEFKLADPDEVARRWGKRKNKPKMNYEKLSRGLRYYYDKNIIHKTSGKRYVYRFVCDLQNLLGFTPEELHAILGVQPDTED
Summary of the method: as §1

SPDEF = target: T4, SPDEF (Homo sapiens, UniProt O95238 1-335)
T4 sequence: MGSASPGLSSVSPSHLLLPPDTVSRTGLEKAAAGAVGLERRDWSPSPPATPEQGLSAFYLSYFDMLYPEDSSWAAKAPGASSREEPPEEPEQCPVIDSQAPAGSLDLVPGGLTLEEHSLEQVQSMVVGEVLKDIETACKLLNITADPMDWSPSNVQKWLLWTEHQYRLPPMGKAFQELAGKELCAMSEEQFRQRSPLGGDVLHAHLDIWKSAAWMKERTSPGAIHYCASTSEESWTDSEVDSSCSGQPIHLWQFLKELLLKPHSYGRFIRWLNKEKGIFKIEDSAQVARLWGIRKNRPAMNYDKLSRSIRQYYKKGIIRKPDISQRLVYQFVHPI
Summary of the method: as §1

ETV7 = target: T5, ETV7 (Homo sapiens, UniProt Q9Y603 1-341)
T5 sequence: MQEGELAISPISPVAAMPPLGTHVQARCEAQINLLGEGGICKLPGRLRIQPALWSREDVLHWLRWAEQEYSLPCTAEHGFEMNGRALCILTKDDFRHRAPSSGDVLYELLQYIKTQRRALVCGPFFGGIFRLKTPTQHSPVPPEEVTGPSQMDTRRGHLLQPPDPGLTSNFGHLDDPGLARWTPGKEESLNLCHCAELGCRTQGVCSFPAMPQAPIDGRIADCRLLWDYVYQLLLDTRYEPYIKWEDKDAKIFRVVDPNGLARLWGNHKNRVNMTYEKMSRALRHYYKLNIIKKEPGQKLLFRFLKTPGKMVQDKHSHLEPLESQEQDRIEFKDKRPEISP
Summary of the method: as §1

ELF5 = target: T6, ELF5 (Homo sapiens, UniProt Q9UKW6-2 1-255)
T6 sequence: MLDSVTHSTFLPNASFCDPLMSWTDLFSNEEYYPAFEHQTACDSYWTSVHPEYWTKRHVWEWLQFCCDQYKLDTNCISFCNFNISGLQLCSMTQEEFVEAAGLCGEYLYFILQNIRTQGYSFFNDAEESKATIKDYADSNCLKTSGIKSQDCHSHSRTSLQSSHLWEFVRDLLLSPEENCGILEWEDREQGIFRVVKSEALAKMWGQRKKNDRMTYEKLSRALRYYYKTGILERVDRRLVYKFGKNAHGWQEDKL
Summary of the method: as §1

ETV3 = target: T7, ETV3 (Homo sapiens, UniProt P41162-2 1-143)
T7 sequence: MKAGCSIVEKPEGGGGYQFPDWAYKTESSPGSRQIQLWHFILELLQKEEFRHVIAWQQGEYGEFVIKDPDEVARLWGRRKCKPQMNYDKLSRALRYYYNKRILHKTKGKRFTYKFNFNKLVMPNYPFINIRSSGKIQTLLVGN
Summary of the method: as §1

ETV6 = ETV6 (Homo sapiens, UniProt P41212 1-452)
ETV6, sequence (P41212 whole entry): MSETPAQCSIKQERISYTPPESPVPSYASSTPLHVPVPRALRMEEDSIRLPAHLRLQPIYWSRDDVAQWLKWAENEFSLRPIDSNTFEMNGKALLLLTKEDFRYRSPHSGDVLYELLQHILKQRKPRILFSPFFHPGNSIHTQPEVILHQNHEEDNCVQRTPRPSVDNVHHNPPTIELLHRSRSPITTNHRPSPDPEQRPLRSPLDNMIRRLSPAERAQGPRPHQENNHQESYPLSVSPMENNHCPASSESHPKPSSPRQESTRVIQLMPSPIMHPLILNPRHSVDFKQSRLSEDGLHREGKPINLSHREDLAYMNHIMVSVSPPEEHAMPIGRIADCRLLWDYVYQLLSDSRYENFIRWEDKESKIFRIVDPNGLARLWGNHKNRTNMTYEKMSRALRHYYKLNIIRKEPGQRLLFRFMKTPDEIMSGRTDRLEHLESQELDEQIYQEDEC
Summary of the method: as §1

Sequence | binding signal (ERF) | binding signal (ETV3L) | binding signal (ETS2) | binding signal (SPDEF) | binding signal (ETV7) | binding signal (ELF5) | binding signal (ETV3) | binding signal (ETV6)
TAGTTC | 1.29 fold enrichment (6-mer frequency, TF over GST control) | 1.44 fold enrichment (6-mer frequency, TF over GST control) | 1.43 fold enrichment (6-mer frequency, TF over GST control) | 1.5 fold enrichment (6-mer frequency, TF over GST control) | 1.31 fold enrichment (6-mer frequency, TF over GST control) | 1.41 fold enrichment (6-mer frequency, TF over GST control) | 1.49 fold enrichment (6-mer frequency, TF over GST control) | 1.41 fold enrichment (6-mer frequency, TF over GST control)
TTTCCC | 1.57 fold enrichment (6-mer frequency, TF over GST control) | 1.7 fold enrichment (6-mer frequency, TF over GST control) | 1.71 fold enrichment (6-mer frequency, TF over GST control) | 1.45 fold enrichment (6-mer frequency, TF over GST control) | 1.65 fold enrichment (6-mer frequency, TF over GST control) | 2.51 fold enrichment (6-mer frequency, TF over GST control) | 1.75 fold enrichment (6-mer frequency, TF over GST control) | 1.97 fold enrichment (6-mer frequency, TF over GST control)
TTGTTC | 1.63 fold enrichment (6-mer frequency, TF over GST control) | 1.44 fold enrichment (6-mer frequency, TF over GST control) | 1.33 fold enrichment (6-mer frequency, TF over GST control) | 1.48 fold enrichment (6-mer frequency, TF over GST control) | 1.44 fold enrichment (6-mer frequency, TF over GST control) | 1.55 fold enrichment (6-mer frequency, TF over GST control) | 1.52 fold enrichment (6-mer frequency, TF over GST control) | 1.46 fold enrichment (6-mer frequency, TF over GST control)
TCTTTG | 1.2 fold enrichment (6-mer frequency, TF over GST control) | 1.24 fold enrichment (6-mer frequency, TF over GST control) | 1.19 fold enrichment (6-mer frequency, TF over GST control) | 1.06 fold enrichment (6-mer frequency, TF over GST control) | 1.27 fold enrichment (6-mer frequency, TF over GST control) | 1.09 fold enrichment (6-mer frequency, TF over GST control) | 1.21 fold enrichment (6-mer frequency, TF over GST control) | 1.16 fold enrichment (6-mer frequency, TF over GST control)
AAACGC | 1.24 fold enrichment (6-mer frequency, TF over GST control) | 1.18 fold enrichment (6-mer frequency, TF over GST control) | 1.22 fold enrichment (6-mer frequency, TF over GST control) | 1.24 fold enrichment (6-mer frequency, TF over GST control) | 1.17 fold enrichment (6-mer frequency, TF over GST control) | 1.33 fold enrichment (6-mer frequency, TF over GST control) | 1.3 fold enrichment (6-mer frequency, TF over GST control) | 1.35 fold enrichment (6-mer frequency, TF over GST control)
CACGTA | 1.19 fold enrichment (6-mer frequency, TF over GST control) | 1.17 fold enrichment (6-mer frequency, TF over GST control) | 1.14 fold enrichment (6-mer frequency, TF over GST control) | 1.15 fold enrichment (6-mer frequency, TF over GST control) | 1.18 fold enrichment (6-mer frequency, TF over GST control) | 1.15 fold enrichment (6-mer frequency, TF over GST control) | 1.16 fold enrichment (6-mer frequency, TF over GST control) | 1.11 fold enrichment (6-mer frequency, TF over GST control)
TTGATG | 1.66 fold enrichment (6-mer frequency, TF over GST control) | 1.59 fold enrichment (6-mer frequency, TF over GST control) | 1.58 fold enrichment (6-mer frequency, TF over GST control) | 1.51 fold enrichment (6-mer frequency, TF over GST control) | 1.45 fold enrichment (6-mer frequency, TF over GST control) | 1.6 fold enrichment (6-mer frequency, TF over GST control) | 1.43 fold enrichment (6-mer frequency, TF over GST control) | 1.57 fold enrichment (6-mer frequency, TF over GST control)
